Measured values taken from PubChem BioAssay.
Active and inactive are the calls of the source. Unless noted, how the calls were made is not given here.

Experiments:
[1] = resazurin metabolic signal in HepG2 cells – cell-based, resazurin fluorescence, 24 h, PK04 Diversity Set, profiling panel (AID 1172); conditions: HepG2 viability, higher = more signal; further: test concentration not given here
[2] = budding yeast growth changes without added modifier – OD600, strain BY4716, 24 h, basal condition, primary screen (AID 1173); conditions: S. cerevisiae BY4716 growth, OD600, 24 h; higher = more signal, called active from +8 up or from −8 down
[3] = viability profiling in MM1S myeloma cells – cell-based, resazurin fluorescence, basal, 24 h, PK04 Diversity Set, profiling panel (AID 1174); conditions: higher = more signal, called active from +8 up or from −8 down;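 further: MM1S multiple myeloma cell line; test concentration not given here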
[4] = biological target: Dihydroorotate dehydrogenase (quinone), mitochondrial (Plasmodium falciparum (isolate 3D7)) (UniProt Q08210); assay: inhibition of P. falciparum DHODH – biochemical, C-terminal His tag, absorbance 600 nm, primary screen (AID 1175); conditions: PfDHODH enzyme, DCIP absorbance 600 nm; higher = more signal, called active from +8 up or from −8 down;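 further: recombinant parasite enzyme with a five histidine tag at its C terminus; test concentration not given here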
[5] = inhibition of PAO1 biofilm formation – strain PAO1, LB-PBS medium, absorbance 600 nm, primary screen (AID 1176); further: test concentration not given here; conditions: P. aeruginosa PAO1 growth/biofilm, A600, 12 h; higher = more signal
[6] = growth modulation of vineyard yeast isolate – strain RM11-1a, OD600, basal, 24 h, primary screen (AID 1177);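 further: cultures grown under basal conditions with no added stressor; test concentration not given here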; conditions: S. cerevisiae RM11-1a growth, OD600, 24 h; higher = more signal, called active from +8 up or from −8 down
[7] = growth of efflux-deficient E. coli DRC39 – strain DRC39, OD650, 24 h, E. coli filamentation inducers, primary screen (AID 1178);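 further: growth measured as culture turbidity by optical density at 650 nm; test concentration not given here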; conditions: E. coli DRC39 acrAB, higher = more signal, called active from +8 up or from −8 down
[8] = growth of efflux-deficient E. coli DRC39 – strain DRC39, OD650, 48 h, E. coli filamentation inducers, primary screen (AID 1179);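 further: screen aims at cell division blockers that make cells filament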; conditions: E. coli DRC39 delta-acrAB growth, higher = more signal, called active from +8 up or from −8 down
[9] = viability profiling in RPMI8226 myeloma cells – cell-based, resazurin fluorescence, basal, 24 h, PK04 Diversity Set, profiling panel (AID 1180); conditions: higher = more signal;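 further: RPMI8826 multiple myeloma cell line at 5000 cells per well; test concentration not given here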
[10] = biological target: E3 ubiquitin-protein ligase XIAP (Homo sapiens) (UniProt P98170); assay: small molecules binding XIAP protein – biophysical, small-molecule microarray, fluorescence 635 nm, primary screen (AID 1181); conditions: higher = more signal;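 further: score merges 667 nm emission and signal to noise over triplicate slides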
Sequence of E3 ubiquitin-protein ligase XIAP (Homo sapiens) (P98170 whole entry, looked up): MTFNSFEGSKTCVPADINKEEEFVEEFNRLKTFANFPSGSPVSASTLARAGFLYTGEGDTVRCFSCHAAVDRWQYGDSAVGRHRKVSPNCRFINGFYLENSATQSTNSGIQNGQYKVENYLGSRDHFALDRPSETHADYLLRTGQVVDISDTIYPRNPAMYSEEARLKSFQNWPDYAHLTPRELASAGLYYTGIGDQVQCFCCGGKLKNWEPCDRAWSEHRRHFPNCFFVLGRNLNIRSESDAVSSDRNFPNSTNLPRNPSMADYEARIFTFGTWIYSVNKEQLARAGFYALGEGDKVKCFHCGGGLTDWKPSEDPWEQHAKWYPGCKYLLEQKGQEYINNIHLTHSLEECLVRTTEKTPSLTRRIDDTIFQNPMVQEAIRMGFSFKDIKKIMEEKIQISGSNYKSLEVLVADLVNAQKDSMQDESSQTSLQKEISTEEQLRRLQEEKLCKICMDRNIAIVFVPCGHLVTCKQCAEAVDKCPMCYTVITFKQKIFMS

Sequence of Dihydroorotate dehydrogenase (quinone), mitochondrial (Plasmodium falciparum (isolate 3D7)) (Q08210 whole entry, looked up): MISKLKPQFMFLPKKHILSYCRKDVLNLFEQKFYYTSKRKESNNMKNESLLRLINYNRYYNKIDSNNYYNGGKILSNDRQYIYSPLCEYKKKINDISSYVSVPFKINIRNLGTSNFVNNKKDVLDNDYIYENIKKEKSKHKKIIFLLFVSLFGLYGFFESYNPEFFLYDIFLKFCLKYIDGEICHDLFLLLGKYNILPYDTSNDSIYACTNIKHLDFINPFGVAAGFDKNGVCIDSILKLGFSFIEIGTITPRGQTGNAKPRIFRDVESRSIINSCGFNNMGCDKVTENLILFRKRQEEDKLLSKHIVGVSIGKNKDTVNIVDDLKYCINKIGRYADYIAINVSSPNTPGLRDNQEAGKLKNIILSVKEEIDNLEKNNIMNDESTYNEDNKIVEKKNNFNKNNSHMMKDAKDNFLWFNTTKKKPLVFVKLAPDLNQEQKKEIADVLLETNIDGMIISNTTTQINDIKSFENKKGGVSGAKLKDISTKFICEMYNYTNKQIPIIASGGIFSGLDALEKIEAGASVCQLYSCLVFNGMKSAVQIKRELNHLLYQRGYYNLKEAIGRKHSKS

Structure (SMILES) | z-score [1] | z-score [2] | z-score [3] | composite z-score [4] | z-score [5] | z-score [6] | z-score [7] | z-score [8] | z-score [9] | composite z-score [10]
C=CC[C@@]1(C(=O)NCCCOC)N=C(c2ccc(OCCCO)cc2)O[C@@H]1c1ccccc1 | -0.843 | -1.85 (inactive) | -0.203 (inactive) | -1.65 (inactive) | -0.375 (inactive) | -1.27 (inactive) | -0.12 (inactive) | 1.13 (inactive) | -0.1 | 0.065
COc1ccc(CCNC(=O)[C@@]2(Cc3ccccc3I)c3ccccc3C(=O)N(C3CCCCC3)[C@H]2c2ccc(CO)cc2)cc1 | -0.0428 | -0.447 (inactive) | -0.0298 (inactive) | -0.145 (inactive) | 0.462 (inactive) | -2.65 (inactive) | 0.314 (inactive) | 0.197 (inactive) | -0.0337 | 0.144
Cc1ccc(C(C)CC(O)C2C=CC3C(=O)N(c4ccccc4)C(=O)C3N2Nc2ccccc2)o1 (stereo not given) | -1.38 | -2.27 (inactive) | -1.01 (inactive) | -0.478 (inactive) | 0.574 (inactive) | 0.184 (inactive) | 0.1 (inactive) | -0.681 (inactive) | -0.738 | 0.254
COCCOC(=O)N1C(=O)[C@@]2(c3cc(C#CC4=CCCCC4)ccc31)[C@H](c1ccccc1OCCO)N1[C@H](c3ccccc3)[C@H](c3ccccc3)OC(=O)[C@H]1[C@@H]2C(=O)NC[C@H](O)c1ccccc1 | -1.14 | 0.861 (inactive) | -2.19 (inactive) | -0.158 (inactive) | 1.92 (inactive) | 2.08 (inactive) | -0.609 (inactive) | -0.255 (inactive) | -3.52 | -0.0476
CCCC1(C(=O)OC)C=C2C(=C(C)C(=O)C2C)CN1 (stereo not given) | -1.11 | 1.99 (inactive) | -1.23 (inactive) | -1.8 (inactive) | 0.343 (inactive) | 0.338 (inactive) | -0.715 (inactive) | 0.0101 (inactive) | -1.88 | 0.258
N#Cc1ccc(NN2C(C(O)c3ccc(Br)cc3)C=CC3C(=O)N(c4ccccc4)C(=O)C32)cc1 (stereo not given) | -1.3 | -3.42 (inactive) | -0.299 (inactive) | -1.03 (inactive) | 0.819 (inactive) | -1.85 (inactive) | 0.527 (inactive) | 0.656 (inactive) | -0.0706 | 0.179
COCCOC(=O)N1C(=O)[C@@]2(c3cc(C#CC4(O)CCCCCC4)ccc31)[C@H](C(=O)Nc1nc3ccccc3s1)[C@H]1C(=O)O[C@H](c3ccccc3)[C@H](c3ccccc3)N1[C@@H]2c1ccc(O)cc1 | -0.0328 | -0.873 (inactive) | -0.858 (inactive) | -1.03 (inactive) | 0.598 (inactive) | 1.24 (inactive) | 0.487 (inactive) | 0.613 (inactive) | -0.945 | -0.0274
CCCCCCc1nc(Cc2cc(OC)c(OC)c(OC)c2)cc2c1[Si](C(C)C)(C(C)C)OC2 | 0.842 | 0.273 (inactive) | 0.0456 (inactive) | -2.69 (inactive) | -0.215 (inactive) | -0.0979 (inactive) | -0.284 (inactive) | -0.279 (inactive) | -0.295 | 0.0009
CCCCC(O)C1C=CC2C(=O)N(C)C(=O)C2N1N(c1ccccc1)c1ccccc1 (stereo not given) | -0.682 | 0.512 (inactive) | -1.65 (inactive) | -0.226 (inactive) | 1.26 (inactive) | 0.46 (inactive) | -0.447 (inactive) | -0.251 (inactive) | -1.05 | 0.001
C=C[C@H](C)[C@H](OC(=O)Nc1ccc(SC)cc1)c1ccc(OCCO)cc1 | -0.551 | -2.49 (inactive) | -0.547 (inactive) | -0.985 (inactive) | 1.15 (inactive) | 0.116 (inactive) | -0.576 (inactive) | -0.435 (inactive) | -0.274 | 0.133
COc1ccc([Si](C)(C)[C@@H]2[C@@H](CCO)O[C@]3(C(=O)N(Cc4cccc(NC(=O)[C@H](C)O)c4)c4ccccc43)[C@H]2C)cc1 | -5.97 | 0.728 (inactive) | -9.06 (active) | 0.554 (inactive) | 1.25 (inactive) | 4.9 (inactive) | 0.0065 (inactive) | -0.811 (inactive) | -6.22 | 0.0479
CCCNC(=O)[C@@]1(Sc2ccc(C)cc2)CC(=O)N(C2Cc3ccccc3C2)[C@@H]1c1ccc(CO)cc1I | -0.463 | -2.31 (inactive) | -1.67 (inactive) | -0.141 (inactive) | 0.518 (inactive) | -0.564 (inactive) | 0.599 (inactive) | -0.0019 (inactive) | -1.55 | -0.0286
COCCCNC(=O)[C@@]1(Sc2ccc(C)cc2)CC(=O)N(C2Cc3ccccc3C2)[C@@H]1c1ccc(CO)cc1 | 0.183 | -0.153 (inactive) | 0.307 (inactive) | -0.277 (inactive) | 0.779 (inactive) | -1.35 (inactive) | 0.897 (inactive) | 0.568 (inactive) | 0.222 | -0.0367
Cc1cc(C)c(C(O)C2C=CC3C(=O)N(c4ccccc4)C(=O)C3N2Nc2ccccc2F)c(C)c1 (stereo not given) | 0.485 | 2.01 (inactive) | -0.371 (inactive) | 1.03 (inactive) | 0.971 (inactive) | 1.56 (inactive) | -0.47 (inactive) | -0.439 (inactive) | -0.527 | 0.127
CC(C)C(CO)N1C(=O)[C@@H]2[C@H]3C(=O)OCC=C[C@H]3OC23C=CCN(c2ccc(Cl)cc2)C(=O)[C@@H]13 (stereo not given in full) | -0.0883 | 0.646 (inactive) | 0.679 (inactive) | 1.13 (inactive) | -1.13 (inactive) | 1.48 (inactive) | 0.969 (inactive) | 0.646 (inactive) | 1.08 | -0.21
O=C1C2C=CC(C(O)c3cccc(O)c3)N(Nc3ccc([N+](=O)[O-])cc3)C2C(=O)N1c1ccccc1 (stereo not given) | 0.0585 | 0.661 (inactive) | -0.337 (inactive) | 0.861 (inactive) | -0.0601 (inactive) | 0.339 (inactive) | -0.478 (inactive) | -0.156 (inactive) | -0.55 | 0.0927
C[N+](C)(C)CCCCCCNC(=O)[C@@H]1C[C@@H]2C(=O)N3CCC[C@H]3C(=O)N2[C@@H]1c1ccc(O)cc1 | 1.4 | -0.827 (inactive) | 1.02 (inactive) | -1.53 (inactive) | -0.984 (inactive) | -0.0176 (inactive) | 0.0464 (inactive) | -0.207 (inactive) | 0.441 | -0.169
Cc1ccccc1C(O)C1C=CC2C(=O)NC(=O)C2N1Nc1ccccn1 (stereo not given) | -1.07 | 1.21 (inactive) | -0.777 (inactive) | 1.57 (inactive) | 0.543 (inactive) | 0.487 (inactive) | -0.387 (inactive) | -0.316 (inactive) | -0.489 | 0.127
COC(=O)C(CC#Cc1ccc2c(c1)[C@]1(C(=O)N2)[C@H](c2ccc(O)cc2)N2[C@H](c3ccccc3)[C@H](c3ccccc3)OC(=O)[C@H]2[C@@H]1C(=O)NC[C@H](O)c1ccccc1)C(=O)OC | -0.0495 | 0.677 (inactive) | -0.275 (inactive) | -3.93 (inactive) | 0.87 (inactive) | 0.379 (inactive) | 0.062 (inactive) | -0.138 (inactive) | -1.37 | -0.0013
CCCC[C@@H](O)C1=C(COC)C[C@H]2C(=O)N(Cc3ccccc3)C(=O)[C@H]2[C@H]1CO | 0.111 | -1.22 (inactive) | -1.61 (inactive) | -0.401 (inactive) | -0.496 (inactive) | 0.643 (inactive) | 0.418 (inactive) | 0.722 (inactive) | 0.126 | -0.0525
CS(=O)(=O)CCOC(=O)C1=CC(c2ccc(CO)cc2)=CC(C2CC2)N(Cc2sc3ccccc3c2Cl)C=C1C(=O)OCCS(C)(=O)=O (stereo not given) | 0.315 | -5.45 (inactive) | -2.63 (inactive) | -1.26 (inactive) | -0.563 (inactive) | 0.272 (inactive) | -3.53 (inactive) | -2.01 (inactive) | -1.85 | 0.0049
Cc1ccc(S[C@]2(C(=O)NCCN3CCOCC3)CC(=O)N(Cc3ccccc3Cl)[C@@H]2c2ccc(CO)cc2I)cc1 | 0.466 | -3.6 (inactive) | -2.72 (inactive) | -0.576 (inactive) | 0.379 (inactive) | -1.66 (inactive) | 0.392 (inactive) | 0.475 (inactive) | -1.7 | -0.259
